Source: PubChem (several laboratories)
CF NFkB inh: blocks PAF-induced NF-kB reporter in cystic fibrosis cells | inhibition, % at 5 µM | AID 588850 | 360,000 tested, 0.86% active | KKLEB NF-kB-GFP reporter, GFP fluorescence overnight;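 active means at least 50% inhibition at 5 µM, scaled per plate between neutral and stimulator controls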;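 further: PAF is a Pseudomonas aeruginosa culture filtrate used as stimulus; plate controls were PAF-stimulated DMSO wells for no effect and unstimulated DMSO wells for full effect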
Peg3 prom inh: reduces Peg3 promoter-driven luciferase expression in HeLa; 360,000 tested, 1.7% active; AID 588405; HeLa PEG-Prom luciferase reporter, luminescence, overnight; inhibition, % at 20 µM;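 active means inhibition of at least 50% at 20 µM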
HIF-2a block: inhibitors of HIF-2a; 360,000 tested, 0.72% active; 786-0 RCC cells HIF-2a reporter, luciferase luminescence, overnight; AID 624352; inhibition, % at 18.8 µM;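 active means inhibition of the luminescence signal of 40% or more relative to plate controls, in a single-dose primary screen at 18.75 µM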
MITF TRPM1 inh: inhibitors of MITF-driven TRPM1 promoter in melanoma cells; 330,000 tested, 0.83% active; inhibition, % at 12.5 µM; SK-MEL-5 TRPM1 promoter luciferase, 24 h;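 active means mean inhibition across replicates of 60% or more, whatever share of single replicates reaches that level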
KKLEB cytotox: counter-screen for CF NF-kB inhibitors: cytotoxicity. KKLEB CF airway cells viability, ATPlite luminescence, overnight; hits give low values; cells stimulated with P. aeruginosa culture filtrate. activity change (cytotoxicity), % at 5 µM. 360,000 tested, 0.36% active. AID 602141;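 active means corrected activity change at or below -50% at 5 µM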
Shn3 inh set2: reduces Shn3 3'UTR luciferase signal in osteoblasts; 360,000 tested, 0.52% active; inhibition, % at 12.5 µM; AID 588674; Clone20 osteoblast Shn3 3'UTR firefly luciferase, 24 h;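 active means mean inhibition of at least 75% with every replicate also reaching 75%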;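 further: 0% = median of neutral control wells and 100% = pilot-screen positive control compound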
An asterisk follows results filed as active. Rows were chosen to be rich in hits. Some 2.8% of all compounds tested hit in one or more screens of this group.

Screening Cc1cc(C(=O)COc2ccc(F)cc2Br)c(C)n1C1CC1 returned CF NFkB inh 25, Peg3 prom inh -202, HIF-2a block -183, MITF TRPM1 inh -53, KKLEB cytotox 6 and Shn3 inh set2 -43.
`O=C(/C=C/c1ccc(Cl)cc1)c1ccc([N+](=O)[O-])o1` gave CF NFkB inh 96*, Peg3 prom inh 107*, HIF-2a block 49*, MITF TRPM1 inh 98*, KKLEB cytotox -48 and Shn3 inh set2 97*.
CC(C)C[C@H](CO)N(Cc1ccccc1)S(=O)(=O)N(Cc1ccccc1)[C@@H](CO)CC(C)C was read as CF NFkB inh 38, Peg3 prom inh 53*, HIF-2a block -11, MITF TRPM1 inh 24, KKLEB cytotox -22 and Shn3 inh set2 66.
`COc1cc(C(=O)O/N=C(\N)c2ccccn2)cc(OC)c1OC` gave CF NFkB inh -25, Peg3 prom inh -25, HIF-2a block -40, MITF TRPM1 inh -30, KKLEB cytotox 6 and Shn3 inh set2 -30.
O=C(C[n+]1cccc(/C=N/O)c1)N1CCCc2ccccc21 was read as CF NFkB inh 0, Peg3 prom inh 4, HIF-2a block 7, MITF TRPM1 inh -3, KKLEB cytotox 9 and Shn3 inh set2 20.
Screening Oc1ccc(Cc2ccccc2)c2cccnc12 returned CF NFkB inh 0, Peg3 prom inh 69*, HIF-2a block 5, KKLEB cytotox 3 and Shn3 inh set2 58.
Screening COc1ccc(OC)c(N/C=C/C(=O)c2ccccc2)c1 returned CF NFkB inh -17, Peg3 prom inh 73*, HIF-2a block 63*, MITF TRPM1 inh 53, KKLEB cytotox -88* and Shn3 inh set2 34.
`Cc1cc(C(C)(C)C)cc(C)c1Cn1c2[n+](c3ccc(C(F)(F)F)cc31)CCCCC2` gave CF NFkB inh 22, Peg3 prom inh 56*, HIF-2a block 23, MITF TRPM1 inh 84*, KKLEB cytotox -21 and Shn3 inh set2 0.
O=C(CCN1C(=O)/C(=C/c2ccc3c(c2)OCO3)SC1=S)Nc1cccc(C(=O)O)c1 was read as CF NFkB inh 15, Peg3 prom inh 4, HIF-2a block 14, MITF TRPM1 inh -3, KKLEB cytotox -6 and Shn3 inh set2 8.
Screening COC(=O)c1cccc(Oc2cccc(Cl)n2)c1 returned CF NFkB inh 9, Peg3 prom inh -8, HIF-2a block -12, MITF TRPM1 inh -14, KKLEB cytotox -1 and Shn3 inh set2 -37.
Screening CCOc1ccccc1-c1nc(CN2CCN(C(=O)c3ccco3)CC2)c(C)o1 returned CF NFkB inh 6, Peg3 prom inh -4, HIF-2a block 12, MITF TRPM1 inh 12, KKLEB cytotox 8 and Shn3 inh set2 -11.
For O=C(O)C1C2CCCCC2=C2CCCCC2C1C(=O)O (stereo not given) the results were CF NFkB inh 19, Peg3 prom inh 53*, HIF-2a block 24, MITF TRPM1 inh -7, KKLEB cytotox -14 and Shn3 inh set2 -4.
Screening COCCn1c(SCC(=O)Nc2ccc(F)cc2)nc2c(oc3ccccc32)c1=O returned CF NFkB inh 42, Peg3 prom inh 6, HIF-2a block 10, MITF TRPM1 inh -10, KKLEB cytotox -54* and Shn3 inh set2 33.
Screening CCC(CO)Oc1cc(NCc2ccc(Cl)cc2)c2ncn(C(C)C)c2c1 (stereo not given) returned CF NFkB inh 15, Peg3 prom inh 15, HIF-2a block 3, MITF TRPM1 inh 11, KKLEB cytotox -6 and Shn3 inh set2 -31.
CCCOc1ccc(/C=C2/C(=O)ON=C2C)cc1OCC was read as CF NFkB inh 2, Peg3 prom inh 50*, HIF-2a block 36, MITF TRPM1 inh 11, KKLEB cytotox -8 and Shn3 inh set2 13.
Screening CC(Oc1cc(F)ccc1[N+](=O)[O-])C(=O)N(C)CC(=O)Nc1ccccc1C(F)(F)F (stereo not given) returned CF NFkB inh 18, Peg3 prom inh 8, HIF-2a block 17, MITF TRPM1 inh 4, KKLEB cytotox -29 and Shn3 inh set2 4.
`Cc1[nH]nc(-c2cccnc2)c1N=NN(C)C` gave CF NFkB inh 5, Peg3 prom inh 71*, HIF-2a block 29, MITF TRPM1 inh 72*, KKLEB cytotox -16 and Shn3 inh set2 -5.
Screening N#Cc1cn(N2CCCCC2)c(=O)[nH]c1=O returned CF NFkB inh -5, Peg3 prom inh -10, HIF-2a block 13, MITF TRPM1 inh 13, KKLEB cytotox 6 and Shn3 inh set2 -1.
Screening CCC(=O)Nc1ccc(C(=O)OCc2ccccc2)cc1 returned CF NFkB inh -3, Peg3 prom inh -149, HIF-2a block -192, MITF TRPM1 inh -62, KKLEB cytotox -7 and Shn3 inh set2 -5.
Cc1cc(OCC(=O)Nc2cccnc2)c2c(C)cc(=O)oc2c1 was read as CF NFkB inh -39, Peg3 prom inh -2, HIF-2a block -11, MITF TRPM1 inh 5, KKLEB cytotox 5 and Shn3 inh set2 19.
`Nc1ccc2cc3[nH]c4cc(N)ccc4c3nc2c1` gave CF NFkB inh -469, Peg3 prom inh 28, HIF-2a block -41, MITF TRPM1 inh 83*, KKLEB cytotox -4 and Shn3 inh set2 90*.
Screening COc1ccc(N2CCCC2)c(NC(=O)c2ccc([N+](=O)[O-])o2)c1 returned CF NFkB inh -1, Peg3 prom inh 53*, HIF-2a block -16, MITF TRPM1 inh 33, KKLEB cytotox -26 and Shn3 inh set2 -2.
CC(Oc1ccccc1)C(=O)Nc1nc(-c2ccccn2)cs1 (stereo not given) was read as CF NFkB inh 17, Peg3 prom inh 33, HIF-2a block 4, MITF TRPM1 inh 62*, KKLEB cytotox -8 and Shn3 inh set2 77.
